Measurements reported in PubChem BioAssay AID435005 (Broad Institute, 2010).
The campaign covered roughly 300,000 compounds. About 2,400 (0.8%) were called active.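 How the source made its calls: active means Every replicate reaches about 75%, or at least half do and their mean reaches it too (limit read from the data); inconclusive means At least half of replicates reach the limit but their mean does not; inactive means Under half of replicates reach the limit.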 Only a selection was taken, and actives are over-represented in it overall.

experiment: INS-1E beta cell survival under cytokines – luminescence, primary screen (AID 435005); settings: INS-1E cytokine-induced death, ATP luminescence, 48 h; stronger effect = higher value; percent of positive-control rescue, neutral wells zero; concentration not given here;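 further: 0% = cytokine-treated negative control wells and 100% = positive control rescue; higher means more ATP so stronger rescue from cytokine killing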

SMILES | protection from apoptosis
CN(CC(=O)Nc1ccc(C(N)=O)cc1)S(=O)(=O)c1ccc2c(c1)OCCO2 | -4.98% (inactive)
O=C(NCC#CCSc1nnc(-c2cccc3ccccc23)o1)c1cccs1 | 109% (active)
C/C(=N\NS(=O)(=O)c1ccccc1)c1c(O)cc(C)oc1=O | -4% (inactive)
CC(C)(C)c1cc(C(=O)N/N=C/c2ccc([N+](=O)[O-])s2)n[nH]1 | 111% (active)
CCN1/C(=C\c2ccc3ccccc3[n+]2CC)Sc2cc(C)ccc21 | 106% (active)
COc1ccc(-c2c(C#Cc3ccsc3)c3cc(-c4ccc(CN5CCOCC5)cc4)ccc3n2C)cc1 | -5.34% (inactive)
Nn1c(SCC(=O)NC2CCCc3ccccc32)nnc1C1CC1 (stereo not given) | -5.42% (inactive)
O=C(O)c1ccc(N/N=C/c2cn(-c3ccccc3)nc2-c2cccs2)cc1 | -0.771% (inactive)
Nc1nonc1-n1nnc(C(=O)N/N=C/c2cc(Br)ccc2O)c1CSC1=NCCS1 | 86.6% (active)
Cc1cc(C)n(-c2c(F)c(F)c(COC(=O)c3ccccc3)c(F)c2F)n1 | 3.67% (inactive)
COc1ccc(N(C(=O)c2cccnc2)S(=O)(=O)c2ccc3c(c2)n(C)c(=O)n3C)cc1 | -8.54% (inactive)
COc1ccc(CNC(=O)COC(=O)C(CCSC)N2C(=O)c3ccccc3C2=O)cc1 (stereo not given) | -1.57% (inactive)
COc1ccc(N2CCN(C(C)=C3C(=O)c4ccccc4C3=O)CC2)cc1 | -2.02% (inactive)
Cc1c(CC(=O)NCCCCCC(=O)O)c(=O)oc2cc3occ(-c4ccccc4)c3cc12 | -7.43% (inactive)
CCc1ccc(-n2c(SCc3cc(=O)n4cc(Br)ccc4n3)nc3[nH]ncc3c2=O)cc1 | 16.3% (inactive)
O=C(NC1CCCC1)C(=O)c1c[nH]c2ccccc12 | -2.17% (inactive)
COc1ccc(CNc2nc(NCc3ccc(OC)cc3)c3ncn(C4CCCC4)c3n2)cc1 | -10.2% (inactive)
Fc1ccccc1COc1cccc2cccnc12 | -7.41% (inactive)
Cc1ccc(C2CC(c3cccc(Br)c3)n3nc(N)nc3N2)cc1 (stereo not given) | 91.3% (active)
Nc1nonc1-n1nnc(C(=O)N/N=C/c2ccccc2O)c1CN1CCCC1 | 77.1% (active)
C/C(=N\NC(=O)Cc1ccc(Br)cc1)c1cccnc1 | -3.84% (inactive)
COc1cc2nc(Cl)nc(NCCO)c2cc1OC | -1.61% (inactive)

SMILES | protection from apoptosis
CCOc1cc2ccccc2cc1C(=O)Nc1ccccn1 | -5.78% (inactive)
Oc1ccc2ccccc2c1N=Nc1nccs1 | 83.9% (active)
O=C(NCCc1c[nH]c2ccccc12)C1CCN(Cc2ccc(Br)cc2)CC1 | -12.4% (inactive)
COc1ccc(S(=O)(=O)N(C)C[C@@H]2Oc3ccc(NS(=O)(=O)c4cn(C)cn4)cc3C(=O)N([C@@H](C)CO)C[C@@H]2C)cc1 | -2.08% (inactive)
O=C(NCCc1ccco1)c1ccc(OCc2cn3ccccc3n2)cc1 | 1.94% (inactive)
Cc1ccc(C)c(NS(=O)(=O)c2ccc(OCC(=O)NCc3cccnc3)cc2)c1 | 99.2% (active)
COc1cc(/C=N/NC(=O)c2ccoc2C)ccc1OCCN1CCCCC1 | -1.12% (inactive)
Cc1cc(N2CCCC2)ccc1NC(=O)COc1ccc(Cl)cc1 | -16.4% (inactive)
C[C@@H]1CN([C@@H](C)CO)C(=O)c2cccc(NS(=O)(=O)c3ccc(F)cc3)c2O[C@H]1CN(C)C(=O)NC1CCCCC1 | -0.297% (inactive)
N#Cc1cc([N+](=O)[O-])ccc1NC(=O)COC(=O)c1cnccn1 | -1.22% (inactive)
O=C(c1ccccc1)N1CCN(c2ccc([N+](=O)[O-])c(NCc3ccco3)c2)CC1 | 13.2% (inactive)
CCOC(=O)C1CCN(CC(=O)Nc2ccc(OC)c(S(=O)(=O)N3CCCCC3)c2)CC1 | 0.731% (inactive)
O=C(Nc1nnc(-c2ccccc2)o1)c1cccc(S(=O)(=O)N2CCOCC2)c1 | 5.19% (inactive)
Cc1ccc(NC(=O)/C(=C/c2ccc([N+](=O)[O-])cc2)NC(=O)c2ccccc2)cc1 | -0.596% (inactive)
Cc1cc(C)cc(OCC(=O)Nc2ccc(N3CCOCC3)cc2N2CCOCC2)c1 | 1.95% (inactive)
COc1ccccc1-c1nnc2n1N=C(c1ccc(OC(F)F)c(OCC3CC3)c1)CS2 | 14.1% (inactive)
CC(=O)NCCC(=O)Nc1nc(-c2ccc3c(c2)OCCO3)cs1 | -3.86% (inactive)
O=C(Cc1ccc(Cl)c(Cl)c1)Nc1ccc(SC(F)F)cc1 | -2.99% (inactive)
COc1cccc(NC(=O)CSc2nnc(C3CCCCC3)n2N)c1 | -3.75% (inactive)
CCOc1cc(N2CCOCC2)c(OCC)cc1NC(=O)COc1cccc2cccnc12 | 102% (active)
c1ccc2cc(CCCc3cc4ccccc4cn3)ncc2c1 | -10.4% (inactive)
O=C(CC(O)(C(F)(F)F)C(F)(F)F)Nc1ccc(Cl)c(Cl)c1 | 105% (active)

SMILES | protection from apoptosis
NS(=O)(=O)c1ccc(CNC(=S)NC(=O)c2ccco2)cc1 | 2.51% (inactive)
COc1ccc(C)cc1NC(=O)CSc1cccc[n+]1[O-] | -1.83% (inactive)
COc1ccc(C2=Nn3c(nnc3-c3ccccc3OC)SC2)cc1OC1CCCC1 | 31.3% (inactive)
Cc1ccc(C2CC(c3cccc(C)c3)n3nc(N)nc3N2)cc1 (stereo not given) | 101% (active)
CN(C)S(=O)(=O)c1cccc(NC(=O)COc2ccc3ccccc3c2)c1 | -1.11% (inactive)
COc1ccc(Cl)cc1NC(=O)COC(=O)c1ccc(Br)o1 | -10.1% (inactive)
CCOC(=O)C1=C(c2ccc(OC)cc2)C(=O)c2ccccc2C1=O | 130% (active)
O=C(NNS(=O)(=O)c1c(F)cc(F)c(Cl)c1F)C12CC3CC(CC(C3)C1)C2 | -12% (inactive)
Cc1nn(-c2ccccc2)c(C)c1NC(=O)COc1ccc(Cl)cc1Cl | 0.164% (inactive)
COc1cc(NC(=O)c2cncc(-c3ccc(C#N)cc3)c2)cc(C(=O)Nc2cccc(C(F)(F)F)c2)c1 | 23.5% (inactive)
Oc1cccc(/C=N/Nc2ccc(Cl)nn2)c1O | 107% (active)
C/C(N)=C(/C#N)C(=O)COC(=O)c1cc(-c2ccccc2)nc2ccc(Br)cc12 | 7.58% (inactive)
COc1ccccc1OCCNc1cc(N2CCOCC2)ccc1[N+](=O)[O-] | -8.92% (inactive)
CCOC(=O)c1cc(NC(=O)c2cccnc2)ccn1 | -6.76% (inactive)
COc1cccc(/C(C)=N/Nc2ncc(Cl)cc2Cl)c1 | -0.169% (inactive)
COc1cc(NC(=O)c2ccccc2NS(=O)(=O)c2ccc(Cl)s2)cc(OC)c1 | 111% (active)
Cc1ccc(C(=O)Nc2ccccc2-c2ccccc2)cc1S(=O)(=O)Nc1ccccc1 | 12.9% (inactive)
CCc1sc(C(=O)N2CCN(CC(=O)Nc3cccc(F)c3)CC2)cc1C | -5.03% (inactive)
O=C(CN1C(=O)NC2(CCCC2)C1=O)Nc1cc(C(F)(F)F)ccc1N1CCOCC1 | 1.66% (inactive)
COc1ccc(C2CC(c3ccc(C)cc3)Nc3nc(N)nn32)cc1 (stereo not given) | -2.94% (inactive)
Cc1ccc(-n2ncc3c2CCCC3NC(=O)c2cnccn2)cc1C (stereo not given) | 2.44% (inactive)
COc1ccc(S(=O)(=O)N2CCN(CC(=O)N3CCOCC3)CC2)cc1OC | -2.22% (inactive)

SMILES | protection from apoptosis
COc1ccccc1S(=O)(=O)NCc1ccc(C(=O)N(C)Cc2ccc(F)cc2)cc1 | -4.62% (inactive)
COc1cccc(OCc2cc(C(=O)N3CCN(C(=O)c4ccco4)CC3)no2)c1 | -1.9% (inactive)
CC(C)(C)OC(=O)NNc1c2ccccc2nc2ccccc12 | 24.9% (inactive)
CCOC(=O)[C@H]1[C@H]2COc3cc(OC)ccc3[C@@H]2N2C(=O)CN(Cc3ccc(Cl)cc3)C(=O)[C@@]12C | -0.794% (inactive)
COc1ccccc1/C=N\Nc1cc(C)nc(-n2nc(C)cc2C)n1 | 85.5% (active)
COc1ccc(S(=O)(=O)N2CCCCC2)cc1NC(=O)COc1ccccc1 | 3.1% (inactive)
O=C(Nc1cccc(S(=O)(=O)N2CCCCC2)c1)c1cncc(Br)c1 | -1.23% (inactive)
Oc1ccccc1CN1CCN(C(c2ccccc2)c2ccccc2)CC1 | 0.217% (inactive)
COc1cccc(NC(=O)NCc2ccc(F)cc2)c1 | -3.25% (inactive)
C[C@H]1COC(=O)[C@H](CC(=O)OC(C)(C)C)C/C=C\C[C@@H](CC(=O)N[C@H](CO)Cc2ccccc2)C(=O)N1 | 0.417% (inactive)
Cn1nccc1C(=O)NC1CCCc2c1cnn2-c1ccc(F)cc1F (stereo not given) | 132% (active)
COc1ccc(CCNC(=O)CSc2nc3[nH]ncc3c(=O)n2-c2cccc(C(F)(F)F)c2)cc1OC | 4.86% (inactive)
Cc1cc(NC(=O)CN2C(=O)NC(CC(C)C)C2=O)no1 (stereo not given) | -6.09% (inactive)
Cc1ccc(/C=C/C(=O)Nc2ccc([N+](=O)[O-])c(NC(=O)/C=C/c3ccc(C)o3)c2)o1 | 2.69% (inactive)
COc1cc2cc(C(=O)N/N=C/c3cccc(OC)c3OC)[nH]c2cc1OC | 0.139% (inactive)
O=C(c1ccc(OC2CCN(Cc3ccccn3)CC2)cc1)N1CCCCCC1 | -1.86% (inactive)
O=C(N/N=C/c1ccccc1O)C1CCCC1 | 8.23% (inactive)
O=C(CN1CCc2ccccc2C1)Nc1cccc(S(=O)(=O)N2CCOCC2)c1 | 0.0837% (inactive)
Cc1nc(C)c(-c2csc(NCCc3ccccc3)n2)s1 | 78.4% (active)
